Laboratory results as given in PubChem BioAssay (NCI).
Compounds without any hit were thinned out: in the full panel of roughly 79,000, 15% have a hit. The source made the active and inactive calls. No stated cut-off is given here; in the data, active means growth inhibition above about 70%; inactive means the rest.

Columns and labels:
[1] = NCI Yeast Anticancer Drug Screen. Data for the rad50 strain (AID 155);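 further: 0% = growth of vehicle-only cultures of the same strain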; conditions: S. cerevisiae rad50 strain growth inhibition; at 50.0 µM; hits give high values
Summary of the method: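 Yeast carrying a defined DNA repair defect were exposed to test compounds, and growth was compared with vehicle-treated controls to give percent inhibition.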

[2] = NCI Yeast Anticancer Drug Screen. Data for the mec2-1 strain (AID 157); conditions: S. cerevisiae mec2-1 strain, at 50.0 µM, hits give high values
Summary of the method: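 Each compound was tested on mec2-1 yeast, a strain altered in DNA damage repair or cell cycle control. Growth inhibition is reported relative to vehicle.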

[3] = NCI Yeast Anticancer Drug Screen. Data for the sgs1 mgt1 strain (AID 161);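 further: 0% = growth of cultures given vehicle only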; conditions: S. cerevisiae sgs1 mgt1 strain, at 50.0 µM, hits give high values
Summary of the method: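 Test agents were incubated with a DNA-repair-mutant yeast strain. Growth was then read and compared against vehicle-treated controls.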

[4] = NCI Yeast Anticancer Drug Screen. Data for the cln2 rad14 strain (AID 165);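 further: 0% = growth equal to vehicle treated cultures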; conditions: S. cerevisiae cln2 rad14 strain, at 50.0 µM, hits give high values
Summary of the method: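 Test compounds were added to cln2 rad14 yeast cultures; inhibition of growth was then determined by comparison with vehicle treatment.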

[5] = NCI Yeast Anticancer Drug Screen. Data for the bub3 strain (AID 167); conditions: S. cerevisiae bub3 mutant strain, at 50.0 µM, hits give high values
Summary of the method: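 Compounds were applied to a genetically altered yeast strain carrying a cell-cycle control defect. Growth inhibition was scored against vehicle-treated controls.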

[6] = NCI Yeast Anticancer Drug Screen. Data for the mlh1 rad18 strain (AID 175); conditions: S. cerevisiae mlh1 rad18 strain growth inhibition; at 50.0 µM; hits give high values
Summary of the method: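 Inhibition values reflect reduced growth of mutant yeast versus vehicle-treated controls following compound exposure; the mutations affect DNA damage repair.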

Measured: growth inhibition

CCC1CC2CCC(c3cc4c(cc3OC)N(C)C3C(O)(C(=O)OC)C(OC(C)=O)C5(CC)C=CCN6CCC43C65)c3[nH]c4ccccc4c3CCN(C1)C2 (stereo unspecified)
inactive: [1] 2.65% | [2] 6.65% | [3] 12.4% | [4] -1% | [5] -3.35% | [6] 18.9%

NC(Cc1ccccc1)C(=O)Nc1ccccc1 (stereo unspecified)
inactive: [1] 18.3% | [2] -16% | [3] -7.3% | [4] 13.3% | [5] -22.1% | [6] 10.5%

CN(N=O)c1c([N+](=O)[O-])cc2c(c1[N+](=O)[O-])Cc1ccccc1-2
inactive: [1] 0.4% | [2] -4.3% | [3] -8.8% | [4] 17.6% | [5] 14.7% | [6] 19.4%

CC(=O)OC1CCC(C(C)C)CC1 (stereo unspecified)
inactive: [1] 4.35% | [2] -2.95% | [3] -0.25% | [4] -28.2% | [5] 1.15% | [6] -13.1%

CN(C)CC1CCCC/C1=N/OC(=O)c1ccc(Cl)cc1 (stereo unspecified)
inactive: [1] 0.15% | [2] 2.1% | [3] 10.9% | [4] 11.4% | [5] -4.6% | [6] 13.7%

OCCC(CO)Cc1ccc2c(c1)OCO2 (stereo unspecified)
inactive: [1] -26.7% | [2] 2.75% | [3] 9.3% | [4] 10.4% | [5] -14.2% | [6] -36.3%

O/N=C/c1ccc(Cc2ccccc2)o1
inactive: [1] 15.7% | [2] 19.6% | [3] 11.2% | [4] -18.8% | [5] -11.3% | [6] 25.9%

COC(=O)C1(C(=O)OC)O[C@@H](c2ccccc2)[C@H]2C(=O)N(C)C(=O)[C@H]21
inactive: [1] 7.05% | [2] 0.9% | [3] 7.45% | [4] 8.8% | [5] -1.1% | [6] 13.8%

CCCCCC/C(CC(=O)CCC(=O)NCCc1ccccc1)=N\NC(=O)c1ccc2ccccc2c1O
inactive: [1] 25% | [2] 20.2% | [3] 32.6% | [4] -49.2% | [5] 2.5% | [6] 45.5%

c1ccc(C2OC(c3ccccc3)c3ccccc32)cc1 (stereo unspecified)
inactive: [1] 7.55% | [2] -6.8% | [3] 12.4% | [4] -2.05% | [5] 24.1% | [6] 12.2%

CCOC(=O)Oc1cc2c(ccn2C)c2c1c1ccccc1n2C(=O)OCC
inactive: [1] 2.25% | [2] -1.8% | [3] -26.6% | [4] 8.9% | [5] 13.6% | [6] 0.4%

CN(C)CCC(CCN(C)C)=NOC(=O)c1ccccc1
inactive: [1] -5.45% | [2] -20.2% | [3] 10.1% | [4] 8.55% | [5] 21.4% | [6] 15.6%

CCCCS(=N)(=O)CC[C@H](N)C(=O)O (stereo partly specified)
inactive: [1] 2.3% | [2] -22.6% | [3] -25.1% | [4] -1.4% | [5] -47% | [6] -9.85%

CCC/C=C(/CC)COC(C)=O
inactive: [1] 3.15% | [2] -19.1% | [3] -6.6% | [4] -7.25% | [5] -5.35% | [6] -3.85%

CCCCCC(=O)Cc1cc(OC)cc2c1C(=O)Oc1cc(O)c(C(=O)O)c(CC(=O)CCCCC)c1O2
active: [1] 83% | [2] 86.5% | [3] 85.8% | [4] 79.4% | [5] 80.1% | [6] 78.1%

N#CCC(c1ccccc1)(c1ccccc1)c1ccccc1
inactive: [1] 46.4% | [2] 34.8% | [3] 45.9% | [4] 37.1% | [5] 52.4% | [6] 39.6%

CC(=O)Nc1cc(F)c(NC(C)=O)c(F)c1
inactive: [1] -2.05% | [2] -1.95% | [3] -18.9% | [4] -15.2% | [5] -9.05% | [6] -10.3%

Cc1ccc([N+](=O)[O-])cc1N1CCNC1=O
inactive: [1] 8.05% | [2] -17.2% | [3] -12.2% | [4] -62.7% | [5] 9% | [6] -21.9%

CCN=NNc1ccc(C#N)cc1
inactive: [1] 6.4% | [2] 2.15% | [3] -0.25% | [4] 6.1% | [5] 16.9% | [6] 0.55%

NS(=O)(=O)c1ccc(NC(=O)C2C(=O)N(c3ccc(S(N)(=O)=O)cc3)C(=O)/C2=N/O)cc1 (stereo unspecified)
inactive: [1] 9.55% | [2] 0.25% | [3] 9.8% | [4] -26.4% | [5] 2% | [6] 33.1%

C/C(N=NC(=S)N(C)C)=C1\C=CC=CN1O
inactive: [1] -0.25% | [2] 11.8% | [3] 8.1% | [4] 55.6% | [5] 23.1% | [6] 38.9%

O=C1CCSCCC(=O)Nc2ccccc2N1
inactive: [1] 3.6% | [2] 0.85% | [3] 16.6% | [4] 20.4% | [5] 17.9% | [6] -65.4%

CCC(=O)C(=O)C1CCCCC1=O (stereo unspecified)
inactive: [1] -2.4% | [2] -3.8% | [3] -2.5% | [4] -9.05% | [5] -17.6% | [6] -0.05%

c1ccc(CNc2ccccc2)cc1
inactive: [1] 3.6% | [2] -29.5% | [3] -24.4% | [4] 12.1% | [5] -18.9% | [6] -2.1%

Cc1cc2ccccc2c[n+]1CC(O)CBr (stereo unspecified)
inactive: [1] -5.45% | [2] 7.05% | [3] 11.3% | [4] -36.8% | [5] -11.4% | [6] 5.9%

O=c1c(Cl)c(-c2cccc3ccccc23)oc2ccccc12
inactive: [1] -14.3% | [2] 1.8% | [3] 4.2% | [4] -40.6% | [5] 9.2% | [6] -15.4%

CNC(=S)Nc1cccc(C)c1
inactive: [1] -3.1% | [2] 2.65% | [3] 4.55% | [4] -8.55% | [5] -10.4% | [6] 4.05%

CCOC(=O)C1CN2C(=O)CCC2C1=O (stereo unspecified)
inactive: [1] -5.65% | [2] 15.2% | [3] 8.7% | [4] -5.85% | [5] 15.4% | [6] 4.7%

O=c1cc([O-])[n+](C2OC(CO)C(O)C2O)c2sccn12 (stereo unspecified)
inactive: [1] 10.2% | [2] 9.2% | [3] 16.6% | [4] -0.5% | [5] -2.55% | [6] -2.8%

COc1ccc(C(C#N)N(C)C)cc1OC (stereo unspecified)
inactive: [1] -16.9% | [2] -13.6% | [3] 8% | [4] -15.1% | [5] 0.75% | [6] 5.15%

CCc1cc(Cc2cc(Cl)c(NC(=O)C(=O)C3NC(=O)NC3=O)c(CC)c2)cc(Cl)c1NC(=O)C(=O)C1NC(=O)NC1=O (stereo unspecified)
inactive: [1] 6.5% | [2] 5.2% | [3] 4.25% | [4] 15.9% | [5] 2.8% | [6] 8.65%

CC1=CC(C)(C)N=C2SC(c3ccc(Cl)cc3)=NN12
inactive: [1] 15.8% | [2] 7.25% | [3] 13.2% | [4] -5.8% | [5] 13.2% | [6] 10.6%

O=C(O)CCC(=O)CCC(=O)c1ccc(O)c2ncccc12
inactive: [1] -6.55% | [2] 6.2% | [3] 16.8% | [4] 26.5% | [5] 16.2% | [6] 21.5%

CCOC(=O)Cc1nc2ccc3c(c2[nH]c1=O)C(=O)c1ccccc1C3=O
inactive: [1] 34.7% | [2] 30.1% | [3] 17.1% | [4] 29.4% | [5] 33.2% | [6] 67.8%

CC1(C2(C)SCCS2)SCCS1
inactive: [1] 11.2% | [2] 2.9% | [3] -1% | [4] 11.2% | [5] -8.55% | [6] 10.5%

O=C1CSC(c2ccc(Cl)c(Cl)c2)N1c1nncs1 (stereo unspecified)
inactive: [1] -18.7% | [2] 11.8% | [3] 17.1% | [4] 10.4% | [5] 14.7% | [6] 23.4%

COC(=O)C1N=CSCC1(C)O (stereo unspecified)
inactive: [1] -4.8% | [2] 15.3% | [3] -25.9% | [4] 12.5% | [5] -2.45% | [6] -16.4%

CC(=O)CC(=O)Nc1ccccc1C
inactive: [1] -5.2% | [2] 5.95% | [3] 2.4% | [4] -27.4% | [5] -11.2% | [6] -22.7%

CCCCOC(=O)c1ccc(OC(=O)Nc2ccccc2)cc1
inactive: [1] 11.2% | [2] 6% | [3] 11.4% | [4] 7.7% | [5] 17.6% | [6] 3.7%

CC[n+]1c(-c2ccccc2)c2cc(NCCCN)ccc2c2ccc(N)cc21
inactive: [1] 33% | [2] 15.8% | [3] 8.8% | [4] 6.3% | [5] 3.75% | [6] 40.5%

O=C(/C=C/c1c(-c2ccccc2)[nH]c2ccccc12)c1cccc([N+](=O)[O-])c1
inactive: [1] 43% | [2] 17.1% | [3] 42% | [4] 20.9% | [5] 19.9% | [6] 36.2%
